# Experimental data published in PubChem BioAssay (NCATS).
# Records with an inconclusive call do not appear. A call without a number means that no potency is given here. Activity calls are given as the source filed them. Calls follow the shape of the dose curve; as a rule, active = well fitted cell-killing curve with a large enough effect; inconclusive = small, poorly fitted or top-dose-only effect, or effect the other way; inactive = flat fitted curve, though single readings scatter.
# Tested on: Hek293T
# Experiment: Primary qHTS to identify gynecologic anti-cancer compounds using libraries of approved drugs and bioactive compounds (AID 1345084); also: nearly all actives have a fitted effect of over 55% in size
# Conditions: Gynecologic cancer cell panel viability, ATPlite luminescence, 48 h, control line for the selectivity index; series mostly up to 57.5 µM
# Method in brief: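 ATP-based viability (ATPlite), 1,000 cells/well, 16 h pre-incubation, 48 h compound at 37 C, 5% CO2, 15 min RT before read.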
# Potency is read from the fitted curve at half-maximal effect.
row,SMILES,Potency
1,O=c1c2ccccc2nc2n1CCc1c-2[nH]c2ccccc12,inactive
2,CN(C)Cc1c(C(=O)NCCOc2ccc(C(=O)NO)cc2)oc2ccccc12,2.82 µM (active)
3,COc1cc(C(=O)N2CCC(N3CCN(C)CC3)CC2)ccc1Nc1ncc2c(n1)N(C)c1ccccc1C(=O)N2C,inactive
4,Cc1cc(CN2CCN(c3c(Br)cnc4nc(-c5ccc(N6CCN(C)CC6)cc5)[nH]c34)CC2)no1,inactive
5,Cc1nc2ccc(CN(C)c3ccc(C(=O)N[C@@H](CCC(=O)O)C(=O)O)s3)cc2c(=O)[nH]1,inactive
6,CCS(=O)(=O)c1cccc(-c2cc(C(=O)NC3CCN(C)CC3)c(C)c3[nH]c4ncc(C)cc4c23)c1,12.6 µM (active)
7,CN1CCC(CNc2ccc3ncc(-c4cccc(OC(F)(F)F)c4)n3n2)CC1,inactive
8,Cc1cn2c(-c3cn[nH]c3)cnc2c(Nc2ccc(C(=O)N3CCNCC3)cc2F)n1,inactive
